The campaign covered roughly 330,000 compounds. About 960 (0.29%) were called active.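 The calls were made as follows: active = compounds whose signal lies at least 3.5 SD above the mean of all wells on their plate; inactive = the rest.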 The entries come from a sample that favours actives as a whole.
Assay: inducers of MIN6 beta-cell proliferation, primary screen, ATP luminescence, uHTS (AID 2380);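 also: 0% = DMSO-treated cells in low-serum medium and 100% = 10% serum control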
Settings: MIN6 cells proliferation, ATPlite luminescence, 48 h, at 10 µM, stronger effect = higher value

SMILES | proliferation
O=C(N/N=C/c1c(O)n(C2CC2)c(=S)[nH]c1=O)c1ccccc1 | -1.64% (inactive)
O=C(N/N=C/c1c(O)n(Cc2ccccc2)c(=O)[nH]c1=O)c1ccccc1 | 5.26% (active)
CCOc1cccc(=NC2CCCCC2)c2c(C)[nH]c(C)c12 | -3.34% (inactive)
c1cc2c(cc1CCNC1CCCCCC1)OCO2 | 8.35% (active)
c1ccc(CCNC2CCCCCC2)cc1 | 1.52% (inactive)
Cc1cc(OCc2cc(C(=O)O)oc2C)c2c3c(c(=O)oc2c1)CCCC3 | -3.8% (inactive)
CC(=O)c1ccc(OC(NC(=O)Cc2ccccc2)C(Cl)(Cl)Cl)cc1 (stereo not given) | -1.48% (inactive)
O=c1[nH]c(=O)n(Cc2ccccc2)c(O)c1/C=N/Nc1c(F)c(F)c(F)c(F)c1F | 1.39% (inactive)
COC(=O)COc1cc(C)cc2oc(=O)c3c(c12)CCCC3 | 5.08% (active)
COC(=O)C1=C(c2ccc(Cl)c(C(F)(F)F)c2)C[C@@H]2CC[C@H]1N2C(=O)NC(C)C | -1.97% [100% = growth in 10% serum, cells starved in 0.2% serum] (inactive)
CC1(C)Cc2c(C#N)c(N3CCNCC3)nc(-c3ccco3)c2CS1 | -3.88% (inactive)
COc1ccc(CNCCc2ccc3c(c2)OCO3)c(OC)c1OC | 5.73% (inactive)
CCC1(C)CC(CCNCc2ccc(N(C)C)cc2)(c2ccc(F)cc2)CCO1 (stereo not given) | -4.45% (inactive)
COc1ccc(C(=O)CC2C(=O)N(C)C(=O)N(C)C2=O)cc1 | -0.73% (inactive)
COc1cc(OC)cc(C2(C#N)CCN(C)CC2)c1 | -0.56% (inactive)

From PubChem BioAssay AID2380 (Sanford-Burnham Center for Chemical Genomics, 2010)
